Experimental data from PubChem BioAssay.
“And” between values parts separate entries of the source, which are not always exact repeats. Equal entries are not always repeated.

Each compound was assayed on Human papillomavirus type 1a E7 protein (residues 1-88) (assay: HPV1a E7 small-molecule binders, primary screen, biochemical, small-molecule microarray, residues 1-88, 635 nm (AID 1129)). Conditions: small-molecule microarray binding, fluorescence 635 nm; higher = more signal.

Compound | composite z-score
C=CCN(CCCCC)C(=O)C(c1cccs1)N(CCOCCO)C(=O)/C=C\C(=O)O (centres undefined) | -1.05 and -0.826
CC(C)CCN1CCc2nc(-c3ccccc3)c3c(c2C1)CO[C@@H](C)C3 | 0.669
C=CCN(CCCC)C(=O)C1N(c2ccc(CCO)cc2)C(=O)C2C(C(=O)O)C3C=CC21O3 (centres undefined) | -1.48 and -1.18
C=C[C@H](OC)[C@@H](O)c1ccc(OCCO)cc1 | -1.73 and -0.721
C=C[C@H](C)[C@H](O)c1ccc(O)c2ccccc12 | -0.402 and -0.622
COC(=O)C1=C(C)N(Cc2ccccc2)[C@]23O[C@](C(=O)OC)(C(=O)N2[C@@H]1c1ccccc1)[C@H]1C(=O)N(c2ccccc2)C(=O)[C@H]13 | 1.12 and 0.575
CN1C(=O)C2CC=C([C@H]3Oc4ccccc4S(=O)(=O)N4CCC[C@@H]34)CC2C1=O (some centres undefined) | -0.984 and -0.409
CC(C)=NOC[C@@H](O)COCc1ccco1 | -1.73
CCOC(=O)NN=C1C[C@@H](O)[C@@H](O)[C@@H]2[C@@H]3C(=O)N(Cc4ccccc4)C(=O)[C@@H]3CC[C@@H]12 | 0.561
COC(=O)C1=C(C)N(Cc2ccccc2)[C@]23O[C@](C(=O)OC)(C(=O)N2[C@@H]1c1ccccc1)[C@H]1CCCC(=O)[C@H]13 | 0.312 and 0.104
C#CCCCON=C1C[C@@H](O)[C@@H](O)[C@@H]2[C@@H]3C(=O)N(C4CCCCC4)C(=O)[C@@H]3CC[C@H]12 | 1.1
C=C[C@@H](OC)[C@H](O)c1ccc(OC)c(O)c1 | -0.285 and -1.14
CC(C)=NOCc1ccc(-c2cn([C@@H]3COC[C@H]3O)nn2)cc1 | 0.245
CO[C@@H]1C=CCC(=O)N2CCC[C@H]2C(=O)OC[C@H](C)C(=O)OC[C@H]1C | -0.624
